Measurements from PubChem BioAssay AID1159580 (chemical genetic matrix, 2015).
Screen size: about 5,500 compounds; about 2,000 (36%) were called active. Not shown: some 18% with an inconclusive outcome. No stated cut-off is given here; in the data, active means normalized growth mostly below about 0.91 (no sharp cut-off); inconclusive means no clear call, values can overlap the other calls; inactive means mostly above about 0.92. This is one part of the list.

Assay: chemical genetic growth profiling, strain panel (AID 1159580);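 further: tested at 20 µM; growth read once vehicle control cultures reached saturation at 30 °C; 1 = growth at the plate median or of vehicle wells; lower values mean less growth of the strain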
Details: S. cerevisiae deletion strains, growth OD

Measured: normalized growth

C[C@@H]1CC2C3CCC4=CC(=O)C=C[C@]4(C)[C@@]3(F)[C@@H](O)C[C@]2(C)[C@H]1C(=O)CO (stereo not given in full)
inactive: locus YAL021C, strain ccr4, active compounds read low 1 | locus YAL026C, strain drs2, active compounds read low 0.998 | locus YAL030W, strain snc1, active compounds read low 0.998 | locus YBL061C, strain skt5, active compounds read low 0.999 | locus YBR009C, strain hhf1, active compounds read low 0.997 | locus YBR023C, strain chs3, active compounds read low 0.995 | locus YBR171W, strain sec66, active compounds read low 0.986 | locus YBR231C, strain swc5, active compounds read low 0.988 | locus YBR279W, strain paf1, active compounds read low 0.997 | locus YCL011C, strain gbp2, active compounds read low 0.993 | locus YCL016C, strain dcc1, active compounds read low 1.01 | locus YCL061C, strain MRC1, active compounds read low 0.994 | locus YCL069W, strain vba3, active compounds read low 1 | locus YCR088W, strain abp1, active compounds read low 0.992 | locus YDL005C, strain med2, active compounds read low 0.997 | locus YDL040C, strain nat1, active compounds read low 0.996 | locus YDR001C, strain nth1, active compounds read low 0.987 | locus YDR069C, strain doa4, active compounds read low 0.999 | locus YDR137W, strain rgp1, active compounds read low 0.979 | locus YDR159W, strain sac3, active compounds read low 0.998 | locus YDR195W, strain ref2 0.965 | locus YDR297W, strain sur2, active compounds read low 0.996 | locus YDR334W, strain swr1, active compounds read low 1 | locus YDR335W, strain msn5, active compounds read low 1 | locus YDR392W, strain spt3, active compounds read low 0.976 | locus YEL003W, strain gim4, active compounds read low 0.999 | locus YEL037C, strain rad23, active compounds read low 1 | locus YEL061C, strain CIN8 (second series), active compounds read low 0.996 | locus YER015W, strain faa2, active compounds read low 0.999 | locus YER016W, strain bim1, active compounds read low 1 | locus YER111C, strain swi4, active compounds read low 0.982 | locus YER155C, strain BEM2 (second series), active compounds read low 0.994 | locus YFR010W, strain ubp6, active compounds read low 0.989 | locus YGL167C, strain pmr1, active compounds read low 0.996 | locus YGL173C, strain kem1, active compounds read low 0.987 | locus YGL227W, strain vid30, active compounds read low 0.989 | locus YGL240W, strain doc1, active compounds read low 1 | locus YGL253W, strain hxk2, active compounds read low 1.01 | locus YHR013C, strain ard1, active compounds read low 1 | locus YHR027C, strain rpn1, active compounds read low 0.995 | locus YHR030C, strain SLT2, active compounds read low 1.06 | locus YHR079C, strain IRE1, active compounds read low 1.05 | locus YHR142W, strain chs7, active compounds read low 1.01 | locus YJL092W, strain hpr5, active compounds read low 0.998 | locus YJL095W, strain BCK1 (second series), active compounds read low 1.01 | locus YJL095W, strain BCK1, active compounds read low 0.98 | locus YJL115W, strain asf1, active compounds read low 0.996 | locus YJL129C, strain trk1, active compounds read low 1.01 | locus YJL154C, strain vps35, active compounds read low 0.995 | locus YJL164C, strain tpk1, active compounds read low 1.01 | locus YJL166W, strain qcr8, active compounds read low 0.998 | locus YJL187C, strain SWE1, active compounds read low 0.993 | locus YJR066W, strain TOR1, active compounds read low 1.01 | locus YKL160W, strain elf1, active compounds read low 1 | locus YKR026C, strain gcn3, active compounds read low 0.982 | locus YKR091W, strain srl3, active compounds read low 0.996 | locus YLL001W, strain dnm1, active compounds read low 0.982 | locus YLL026W, active compounds read low 0.988 | locus YLL041C, strain sdh2, active compounds read low 0.999 | locus YLR027C, strain aat2, active compounds read low 1.01 | locus YLR113W, strain HOG1, active compounds read low 0.929 | locus YLR221C, strain rsa3, active compounds read low 1.01 | locus YLR258W, strain gsy2, active compounds read low 1 | locus YLR262C, strain YPT6 (second series), active compounds read low 0.985 | locus YLR320W, strain mms22, active compounds read low 0.992 | locus YLR342W, strain FKS1, active compounds read low 1 | locus YLR357W, strain rsc2, active compounds read low 0.999 | locus YLR370C, strain arc18, active compounds read low 0.993 | locus YLR384C, strain iki3, active compounds read low 1 | locus YML120C, strain ndi1, active compounds read low 1 | locus YMR058W, strain fet3, active compounds read low 1 | locus YMR125W, strain sto1, active compounds read low 0.983 | locus YMR129W, active compounds read low 0.995 | locus YMR205C, strain PFK2, active compounds read low 0.973 | locus YMR231W, strain pep5, active compounds read low 0.998 | locus YNL071W, strain lat1, active compounds read low 0.999 | locus YNL183C, strain NPR1, active compounds read low 0.992 | locus YNL209W, strain ssb2, active compounds read low 1 | locus YNL248C, strain rpa49, active compounds read low 0.999 | locus YNL322C, strain KRE1 (second series), active compounds read low 1 | locus YNR049C, strain mso1, active compounds read low 0.999 | locus YOR001W, strain rrp6, active compounds read low 1.01 | locus YOR070C, strain gyp1, active compounds read low 0.997 | locus YOR080W, strain dia2, active compounds read low 0.991 | locus YOR083W, strain WHI5, active compounds read low 1.01 | locus YOR106W, strain vam3, active compounds read low 1.02 | locus YOR231W, strain MKK1, active compounds read low 1.05 | locus YOR265W, strain rbl2, active compounds read low 1 | locus YOR270C, strain vph1, active compounds read low 1.01 | locus YOR290C, strain snf2, active compounds read low 1 | locus YPL051W, strain arl3, active compounds read low 0.999 | locus YPL078C, strain atp4, active compounds read low 1.01 | locus YPL106C, strain sse1, active compounds read low 1.01 | locus YPL240C, strain hsp82, active compounds read low 0.982 | locus YPL256C, strain CLN2, active compounds read low 1.04
